Laboratory results: PubChem BioAssay AID1159580 (chemical genetic matrix, 2015)
Several values for one entry are separate records, joined by “and”; a condition that tells them apart may be missing. Equal values may be shown once. In all, about 5,500 compounds went through this assay and about 2,000 (36%) were called active. Not shown: some 18% with an inconclusive outcome. No stated cut-off is given here; in the data, active means normalized growth mostly below about 0.91 (no sharp cut-off); inconclusive means no clear call, values can overlap the other calls; inactive means mostly above about 0.92. This is one part of the list.

Test: chemical genetic growth profiling, strain panel (AID 1159580);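 further: tested at 20 µM; growth read once vehicle control cultures reached saturation at 30 °C; 1 = growth at the plate median or of vehicle wells; lower values mean less growth of the strain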
Settings: growth OD

Measured: normalized growth

Cc1c(NC(C)C)c(=O)n(-c2ccccc2)n1C
inactive: S. cerevisiae deletion strains, locus YAL013W, strain DEP1, hits give low values 1 | S. cerevisiae deletion strains, locus YBR021W, strain FUR4, hits give low values 0.994 | S. cerevisiae deletion strains, locus YBR229C, strain ROT2, hits give low values 0.989 | S. cerevisiae deletion strains, locus YCL029C, strain bik1, hits give low values 0.983 | S. cerevisiae deletion strains, locus YDL035C, strain GPR1, hits give low values 1.02 | S. cerevisiae deletion strains, locus YDL074C, strain BRE1, hits give low values 0.987 | S. cerevisiae deletion strains, locus YDL101C, strain DUN1, hits give low values 0.985 | S. cerevisiae deletion strains, locus YDL134C, strain PPH21, hits give low values 0.996 | S. cerevisiae deletion strains, locus YDL185W, strain tfp1, hits give low values 0.984 | S. cerevisiae deletion strains, locus YDL192W, strain arf1, hits give low values 0.995 | S. cerevisiae deletion strains, locus YDR101C, strain arx1, hits give low values 0.984 | S. cerevisiae deletion strains, locus YDR150W, strain NUM1, hits give low values 1 | S. cerevisiae deletion strains, locus YDR162C, strain NBP2, hits give low values 1.01 | S. cerevisiae deletion strains, locus YDR318W, strain mcm21, hits give low values 0.98 | S. cerevisiae deletion strains, locus YDR388W, hits give low values 0.974 | S. cerevisiae deletion strains, locus YDR502C, strain sam2, hits give low values 1 | S. cerevisiae deletion strains, locus YEL061C, strain CIN8, hits give low values 1 | S. cerevisiae deletion strains, locus YER110C, hits give low values 0.984 | S. cerevisiae deletion strains, locus YER155C, strain BEM2, hits give low values 0.99 | S. cerevisiae deletion strains, locus YER167W, strain BCK2, hits give low values 1 | S. cerevisiae deletion strains, locus YGL078C, strain dbp3, hits give low values 0.995 | S. cerevisiae deletion strains, locus YGL086W, strain mad1, hits give low values 1 | S. cerevisiae deletion strains, locus YGL248W, strain PDE1, hits give low values 1 | S. cerevisiae deletion strains, locus YGR078C, strain PAC10, hits give low values 0.987 | S. cerevisiae deletion strains, locus YGR135W, strain pre9, hits give low values 0.983 | S. cerevisiae deletion strains, locus YGR229C, strain SMI1, hits give low values 0.998 | S. cerevisiae deletion strains, locus YGR252W, strain gcn5, hits give low values 1.09 | S. cerevisiae deletion strains, locus YHR030C, strain SLT2, hits give low values 0.998 and 1.03 | S. cerevisiae deletion strains, locus YHR079C, strain IRE1 (second series), hits give low values 0.98 | S. cerevisiae deletion strains, locus YHR079C, strain IRE1, hits give low values 1.03 | S. cerevisiae deletion strains, locus YHR094C, strain hxt1, hits give low values 0.98 | S. cerevisiae deletion strains, locus YHR129C, strain ARP1, hits give low values 0.991 | S. cerevisiae deletion strains, locus YHR200W, strain rpn10, hits give low values 0.981 | S. cerevisiae deletion strains, locus YIL066C, strain RNR3, hits give low values 0.998 | S. cerevisiae deletion strains, locus YIL073C, strain SPO22, hits give low values 1 | S. cerevisiae deletion strains, locus YIL125W, strain kgd1, hits give low values 0.99 | S. cerevisiae deletion strains, locus YIR030C, strain dcg1, hits give low values 0.986 | S. cerevisiae deletion strains, locus YJL095W, strain BCK1, hits give low values 0.99 and 1.03 | S. cerevisiae deletion strains, locus YJL134W, strain LCB3, hits give low values 0.998 | S. cerevisiae deletion strains, locus YJL168C, strain set2, hits give low values 0.98 | S. cerevisiae deletion strains, locus YJL187C, strain SWE1 (second series), hits give low values 0.984 | S. cerevisiae deletion strains, locus YJR043C, strain POL32, hits give low values 1 | S. cerevisiae deletion strains, locus YJR066W, strain TOR1, hits give low values 0.962 | S. cerevisiae deletion strains, locus YJR075W, strain HOC1, hits give low values 0.994 | S. cerevisiae deletion strains, locus YKL009W, strain mrt4, hits give low values 0.999 | S. cerevisiae deletion strains, locus YKL068W, hits give low values 0.989 | S. cerevisiae deletion strains, locus YKL085W, strain MDH1 (second series), hits give low values 1 | S. cerevisiae deletion strains, locus YKL085W, strain MDH1, hits give low values 1 | S. cerevisiae deletion strains, locus YKL190W, strain CNB1, hits give low values 1 | S. cerevisiae deletion strains, locus YKR001C, strain vps1, hits give low values 0.992 | S. cerevisiae deletion strains, locus YLR039C, strain RIC1, hits give low values 1.05 | S. cerevisiae deletion strains, locus YLR058C, strain SHM2, hits give low values 0.988 | S. cerevisiae deletion strains, locus YLR102C, strain apc9, hits give low values 0.98 | S. cerevisiae deletion strains, locus YLR113W, strain HOG1, hits give low values 1.05 | S. cerevisiae deletion strains, locus YLR262C, strain YPT6, hits give low values 1.01 | S. cerevisiae deletion strains, locus YLR268W, strain sec22, hits give low values 0.925 | S. cerevisiae deletion strains, locus YLR330W, strain CHS5, hits give low values 1.01 | S. cerevisiae deletion strains, locus YLR342W, strain FKS1 (second series), hits give low values 1.04 | S. cerevisiae deletion strains, locus YLR371W, strain rom2, hits give low values 0.974 | S. cerevisiae deletion strains, locus YLR418C, strain cdc73, hits give low values 0.957 | S. cerevisiae deletion strains, locus YML016C, strain PPZ1, hits give low values 0.988 | S. cerevisiae deletion strains, locus YML032C, strain rad52, hits give low values 0.964 | S. cerevisiae deletion strains, locus YML124C, strain tub3, hits give low values 0.985 | S. cerevisiae deletion strains, locus YMR078C, strain ctf18, hits give low values 0.989 | S. cerevisiae deletion strains, locus YMR223W, strain ubp8, hits give low values 1.01 | S. cerevisiae deletion strains, locus YMR263W, strain SAP30, hits give low values 1 | S. cerevisiae deletion strains, locus YMR307W, strain GAS1, hits give low values 0.978 | S. cerevisiae deletion strains, locus YNL067W, strain RPL9B, hits give low values 0.986 | S. cerevisiae deletion strains, locus YNL128W, strain TEP1, hits give low values 1 | S. cerevisiae deletion strains, locus YNL153C, strain GIM3, hits give low values 0.986 | S. cerevisiae deletion strains, locus YNL183C, strain NPR1, hits give low values 0.974 | S. cerevisiae deletion strains, locus YNL233W, strain BNI4, hits give low values 0.986 | S. cerevisiae deletion strains, locus YNL250W, strain rad50, hits give low values 0.977 | S. cerevisiae deletion strains, locus YNL271C, strain bni1, hits give low values 0.986 | S. cerevisiae deletion strains, locus YNL298W, strain CLA4, hits give low values 0.971 | S. cerevisiae deletion strains, locus YNL307C, strain MCK1, hits give low values 0.982 | S. cerevisiae deletion strains, locus YNL322C, strain KRE1, hits give low values 0.993 | S. cerevisiae deletion strains, locus YNR052C, strain pop2, hits give low values 0.991 | S. cerevisiae deletion strains, locus YOL006C, strain TOP1, hits give low values 0.927 | S. cerevisiae deletion strains, locus YOL012C, strain htz1 1.17 | S. cerevisiae deletion strains, locus YOL147C, strain pex11, hits give low values 0.991 | S. cerevisiae deletion strains, locus YOR061W, strain CKA2, hits give low values 0.997 | S. cerevisiae deletion strains, locus YOR069W, strain VPS5, hits give low values 0.988 | S. cerevisiae deletion strains, locus YOR136W, strain idh2, hits give low values 0.971 | S. cerevisiae deletion strains, locus YOR144C, strain elg1, hits give low values 0.97 | S. cerevisiae deletion strains, locus YOR184W, strain ser1, hits give low values 0.985 | S. cerevisiae deletion strains, locus YOR231W, strain MKK1, hits give low values 1.04 | S. cerevisiae deletion strains, locus YOR316C, strain cot1, hits give low values 0.982 | S. cerevisiae deletion strains, locus YPL055C, strain LGE1, hits give low values 1.01 | S. cerevisiae deletion strains, locus YPL241C, strain CIN2, hits give low values 1 | S. cerevisiae deletion strains, locus YPL256C, strain CLN2, hits give low values 1.09 | S. cerevisiae deletion strains, locus YPR119W, strain clb2, hits give low values 0.982 | S. cerevisiae deletion strains, locus YPR141C, strain kar3, hits give low values 0.975 | S. cerevisiae deletion strains, locus YPR163C, strain tif3, hits give low values 0.982 | S. cerevisiae deletion strains, locus YPR167C, strain met16, hits give low values 0.971 | S. cerevisiae deletion strains, strain wtn01, hits give low values 0.971 | S. cerevisiae strains, strain wild type, hits give low values 0.995
